Results on 40 compounds are retold here after PubChem BioAssay (NCATS).

Activity calls are given as the source filed them. The call rests on the fitted dose curve; in most records, active means well fitted curve in the direction sought with a large enough effect; inconclusive means small, poorly fitted or top-dose-only effect, or effect the other way, or another doubt; inactive means no such curve, though single readings can be large or run the other way.

A short description of this test: qHTS for inhibitors of adenylyl cyclases using a fission yeast platform: a pilot screen against the NCATS LOPAC library (AID 1347410). To be noted: S. pombe CHP2027, fbp1-GFP fluorescence, 18 h; series mostly up to 57.5 µM. An excerpt:
PI: Charles S. Hoffman Ph.D
Boston College, 140 Commonwealth Ave., Chestnut Hill, MA
Assay Development and Screening Technology Laboratory (ADST)
National Center for Advancing Translational Sciences (NCATS), Rockville, MD
National Institute of Health (NIH), Bethesda, Maryland
The fission yeast Schizosaccharomyces pombe uses a cAMP signaling pathway to link glucose-sensing to Protein Kinase A activity in order to regulate cell growth, sexual development, gluconeogenesis, and exit from stationary phase. Here, we describe the successful functional expression of all ten mammalian adenylyl cyclase (AC) genes, along with the human GNAS G-alpha gene in this organism. By measuring expression of a PKA-repressed fbp1-GFP reporter together with direct measurements of intracellular cAMP levels, one can detect both basal AC activity from all ten AC genes as well as GNAS-stimulated activity from eight of the nine transmembrane ACs (tmACs; AC2-AC9).
Further confirmation and validation of active compounds lead to the identification of diphenyleneiodonium chloride (DPI) as an inhibitor of basal AC activity. This fluorescence based fbp1-GFP-GNAS screening technology could facilitate the development of therapeutic compounds that target GNAS or the ACs, an area in which there is significant unmet need.
The gain-of-signal output is not substantially affected by cytotoxic compounds within the library.
Getz RA, et al., A fission yeast platform for heterologous expression of mammalian adenylyl cyclases and high throughput screening, Cellular Signaling, 2019, 60: 114-121. doi.org/10.1016/j.cellsig.2019.04.010.
PROTOCOL TABLE (as described by Inglese J, Shamu CE and Guy RK. 2007)
SEQUENCE No. (e.g., 1, 2, 3, etc.); […] (e.g., Cells, Incubation, Reagent, etc.); VALUE; DESCRIPTION.
1; Dispense growth medium; 2 uL; black, clear bottom, low base, 1536-well Aurora assay plate.
2; Compounds and control; 23 nL; Kalypsis pin tool (Wako USA) equipped with a 1536-well pin head to transfer to the assay plates.
3; Dispense yeast cells; 2 uL; CHP2027 cells.
4; Incubation; 18 hours (dark at 30C); Non-humidified microbial incubator.
5; Detector; 425V; Fluorescence; laser scanning cytometry.
NOTES (numbers refer to Sequence numbers above)
1. S. pombe growth medium EMM containing histidine, lysine, and uracil was initially dispensed into the assay plate to avoid yeast contamination using a Multidrop Combi dispenser (Thermo Fisher Scientific).
2. 10 mM stock solution of DPI (Sigma-Aldrich D2926) dissolved in DMSO was used as a 16-point dose response positive control, while 1.11 mM DPI stock solution was used as a single point max response positive control. Solvent DMSO was used as the negative control. Control DPI was transferred as a single-dose (column 3; rows 1-32; 1.11 mM stock), and multi-dose (column 4; rows 1-32; 10mM stock; 1:1.5 dilution; 16pnt titration) positive controls. Vehicle control DMSO was pinned into column 1-2, rows 1-32. Lopac compounds were pinned into columns 5-48 resulting to a final concentration range 57 µM to 78.4 nMControl DPI stock (10 mM) was prepared by dissolving 10 mg in 3.18 mL DMSO; while 1.11 mM DPI stock was prepared by mixing 100 uL of 10 mM DPI with 800 uL DMSO. To create the control plates, we initially start with a 384-well compound working plate. With a repeater pipette, (a.) 16 uL/well of 1.11 mM DPI was added to column 3; (b.) 16 uL/well of DMSO was added into rows 2-16 of column 4; (c.) 50 uL/well of DPI added to rows 1 and 2 of column 4; (d.) 32 uL serial dilution (two-thirds-fold) from rows 2 to 16 of column 4 with manual pipette. From the 384-well compound working plate, 7 uL of respective control compound was transferred to respective columns of the 1536-well compound plate using a multichannel pipette.
3. S. pombe CHP2027 (AC9-GNAS-PDE4D2) expressing fbp1-GFP cells were grown at 30C in EMM medium containing histidine, lysine, and uracil. […]
(qHTS replaces the single test concentration by a dilution series.)
With `CC1(C(=O)O)C2CCC(O2)C1(C)C(=O)O` (stereo not given), the result was inactive.
Regarding `CN1CC[C@@]2(C)c3cc(O)ccc3N(C)C12` (stereo not given in full), the result was inactive.
In the case of `CCOC(=O)c1ncn2c1[C@@H]1CCCN1C(=O)c1cc(OC)ccc1-2` it was “inactive”; in that of `CCCN1CCc2cccc3c2[C@H]1Cc1ccc(O)c(O)c1-3`, “inactive”.
For the compound `COc1ccc2c(c1O)-c1cccc3c1[C@@H](C2)N(C)CC3`, the call was inactive.
With `C[N+]1(C)CCN(c2ccccc2)CC1` the entry was “inactive”; with `O=S1(=O)N(CCN2CC=C(c3c[nH]c4cc(F)ccc34)CC2)c2cccc3c2N1CCC3`, “inactive”.
In the case of `CNc1ccc2oc(C[C@H]3O[C@@]4(CC[C@H]3C)O[C@H]([C@H](C)C(=O)c3ccc[nH]3)[C@H](C)C[C@H]4C)nc2c1C(=O)O` it was “inactive”; in that of `C[N+](C)(C)CC#CCOC(=O)Nc1cccc(Cl)c1`, “inactive”; in that of `Cc1cc([C@@H]2CCCN2C)on1`, “inactive”.
With `CN1CCc2cc(O)cc3c2[C@H]1Cc1ccc(O)c(O)c1-3` the entry was “inactive”; with `NC(C(=O)O)c1cc(=O)[nH]o1` (stereo not given), “inactive”.
With `NC(N)=NOCC[C@H](N)C(=O)O`, the outcome was inactive.
With `NC(N)=Nc1ccc2[nH]c3c(c2c1)C[C@@]1(O)[C@H]2Cc4ccc(O)c5c4[C@@]1(CCN2CC1CC1)[C@H]3O5` the entry was “inactive”; with `CCCCCCCCCCCCCC(=O)O[C@@H]1[C@@H](C)[C@@]2(O)[C@@H](C=C(CO)C[C@@]3(O)C(=O)C(C)=C[C@@H]23)C2C(C)(C)[C@@]21OC(C)=O` (stereo not given in full), “inactive”; with `NC(=O)c1cc(N2CC2)c([N+](=O)[O-])cc1[N+](=O)[O-]`, “inactive”.
In the case of `CC(N)Cc1c[nH]c2ccc(O)cc12` (stereo not given) it was “inactive”.
With `CO[C@H]1CC=C2CCN3CCC4=C(CC(=O)OC4)[C@]23C1` the entry was “inactive”; with `O=[N+]([O-])c1cc(O)c(O)c([N+](=O)[O-])c1`, “inactive”; with `CN(N=O)c1ccc(O)c(O)c1`, “inactive”.
With `NC(=O)COc1c(F)cc(SCCNS(=O)(=O)c2ccccc2)cc1F`, the result was inactive.
In the case of `CN1CCc2cccc(Cl)c2CC1` it was “inactive”; in that of `CC(C)(O)[C@@H]1C2OC(=O)[C@@H]1[C@]1(O)C[C@H]3O[C@]34C(=O)O[C@H]2[C@]14C` (tested in a mixture with another compound), “inactive”; in that of `NC(CCCCCP(=O)(O)O)C(=O)O` (stereo not given), “inactive”.
In the case of `CC(C)(C)OC(=O)NC1[C@H]2CNC[C@@H]12` (stereo not given in full) it was “inactive”; in that of `C=CCN1C[C@@H](C)N([C@H](c2ccc(C(=O)N(CC)CC)cc2)c2cccc(OC)c2)C[C@@H]1C`, “inactive”.
Consider `CC(C)(C)c1o[nH]c(=O)c1CC(N)C(=O)O` (stereo not given), for which the call was inactive.
Consider `CCn1cnc2c(Nc3cccc(Cl)c3)nc(N[C@@H]3CCCC[C@@H]3N)nc21`, for which the result was inactive.
As for `CN(N=O)c1cc(O)ccc1O`, the compound was classed as inactive.
With `CCCN1CCC[C@@H](c2cccc(O)c2)C1` the entry was “inactive”; with `CC(N)c1cccc(Cl)c1Cl` (stereo not given), “inactive”; with `Cc1c2ccncc2c(C)c2c1[nH]c1ccccc12`, “inactive”.
In the case of `CCCN(CCC)C1Cc2cc(OC)c(OC)cc2C1` it was “inactive”.
Consider `CCCN(CCC)CCc1ccc(O)c(O)c1`, for which the call was inactive.
With `CCN1C[C@@]2(COC)C3[C@@H](OC)C4[C@@H]1C3([C@@H]1C[C@]3(O)[C@H](OC(=O)c5ccccc5)[C@@H]1[C@]4(OC(C)=O)[C@@H](O)[C@@H]3OC)[C@H](OC)C[C@H]2O`, the outcome was inactive.
With `CN1CCC(c2c[nH]c3ccc(O)cc23)CC1` the entry was “inactive”.
With `O=[N+]([O-])/C=C/c1ccc2c(c1)OCO2` the entry was “inactive”.
For `O=C1C=CC(=O)C=C1`, the compound was called inactive.
With `N#CCCN` the entry was “inactive”; with `CN1CCC[C@@H]1Cc1c[nH]c2ccc(Nc3ncccc3[N+](=O)[O-])cc12`, “inactive”.
